Bioassay records: PubChem BioAssay, several laboratories
In the library only some 1.2% were active in any assay of this set; here they are far more common.
TLR4 MyD88 comp: blocks binding of human TLR4 to MyD88 | hit rate 0.18% among 200,000 | HeLa CL3-4 TLR4/MyD88 BLA complementation, FRET ratio | inhibition, % at 8.4 µM | O00206+Q99836 | AID 861; in the data active means inhibition above about 25%
NOD2-RIPK2 inh: blocks binding of human NOD2 to RIPK2 | O43353 | CHO BLA complementation NOD2-RIPK2, CCF4 ratio | inhibition, % at 4.98 µM | hit rate 0.38% among 360,000; in the data active means inhibition above about 21%
NPR2 activator: GC-B (human) receptor activation; AID 1920062; HEK293-GC-B cells, CNP EC30, cGMP TR-FRET; 0% at EC30 CNP, 100% saturating CNP; activation, % at 10 µM; P20594; hit rate 0.11% among 370,000;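 active means activation at 10 µM reaching about 35% in either raw or pattern-adjusted values, limit read from the data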
Neddylation inh: inhibitors of human cullin neddylation. P61081+Q13564. TR-FRET cullin neddylation, biochemical. inhibition, % at 25 µM. AID 651699. hit rate 0.58% among 360,000; in the data active means inhibition above about 36%
Target sequence (P61081 whole entry, looked up): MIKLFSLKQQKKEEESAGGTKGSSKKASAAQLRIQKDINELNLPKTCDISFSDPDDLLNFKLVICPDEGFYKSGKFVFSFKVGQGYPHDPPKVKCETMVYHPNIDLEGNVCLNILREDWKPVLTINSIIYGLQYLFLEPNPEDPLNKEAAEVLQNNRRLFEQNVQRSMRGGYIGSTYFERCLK
Target sequence (Q13564 whole entry, looked up): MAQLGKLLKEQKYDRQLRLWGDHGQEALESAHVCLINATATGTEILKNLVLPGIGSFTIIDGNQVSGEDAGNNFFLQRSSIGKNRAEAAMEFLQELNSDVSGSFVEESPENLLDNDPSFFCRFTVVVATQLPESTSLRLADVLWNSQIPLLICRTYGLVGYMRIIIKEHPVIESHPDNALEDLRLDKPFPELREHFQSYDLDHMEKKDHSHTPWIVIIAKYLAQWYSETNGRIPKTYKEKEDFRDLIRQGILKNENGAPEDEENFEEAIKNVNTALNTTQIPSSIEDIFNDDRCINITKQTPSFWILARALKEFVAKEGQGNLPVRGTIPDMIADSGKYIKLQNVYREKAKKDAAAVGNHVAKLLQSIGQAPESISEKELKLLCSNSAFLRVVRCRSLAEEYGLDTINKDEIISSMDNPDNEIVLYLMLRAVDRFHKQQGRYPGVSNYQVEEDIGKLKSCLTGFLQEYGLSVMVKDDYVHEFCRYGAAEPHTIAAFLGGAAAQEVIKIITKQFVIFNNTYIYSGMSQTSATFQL
TLR9-MyD88 block: TLR9-MyD88 interaction inhibition; Q9NR96+Q99836; CHO BLA complementation TLR9-MyD88, CCF4 FRET ratio; inhibition, % at 4.98 µM; hit rate 0.21% among 340,000; AID 504734;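 active means inhibition above the mean over all tested compounds plus 3 SD, cut at about 21% in these data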
GC-A act: GC-A (human) enzyme activation | HEK293 GC-A cells, cGMP TR-FRET, EC30 ANP; 0% at EC30 ANP, 100% saturating ANP | hit rate 0.14% among 370,000 | activation, % at 10 µM | AID 1671463; in the data active means activation above about 40%
TLR4-MyD88 conf: TLR4-MyD88 interaction inhibition confirmed | inhibition, % at 8.4 µM | HeLa CL3-4 BLA complementation, CCF4 FRET ratio | shares compounds with TLR4 MyD88 comp | hit rate 50% among 350;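 active means mean inhibition across three repeat runs above about 25% carried over from the earlier screen, limit read from the data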
BLA inh HeLa: inhibits beta-lactamase activity, counter-screen to TLR4-MyD88 binding inhibitors | HeLa BLA reporter, CCF4 FRET ratio | inhibition, % at 8.4 µM | hit rate 63% among 350 | AID 1237 | shares compounds with TLR4 MyD88 comp;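 active means mean inhibition over three repeats above about 26% taken from the earlier screen, limit read from the data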;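 further: HeLa cells stably expressing beta-lactamase reporter as counterscreen for TLR4-MyD88 inhibitors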
TLR9-MyD88 cf: confirmation of human TLR9-MyD88 binding inhibitors | shares compounds with TLR9-MyD88 block | CHO TLR9/MyD88 BLA complementation, CCF4 FRET ratio | inhibition, % at 4.98 µM | hit rate 51% among 680;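 active means mean inhibition across three repeats above about 21% taken from the earlier screen, limit read from the data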;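 further: blue over green emission ratio reports constitutive TLR9 MyD88 association via BLA complementation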
BLA counter-1: beta-lactamase reporter inhibition, counter-screen artifact. shares compounds with TLR9-MyD88 block. CHO-BLA cells, CCF4 FRET ratio, BLA reporter. inhibition, % at 4.98 µM. hit rate 7% among 680. AID 540251;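 active means mean inhibition above a 50% cutoff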;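 further: counterscreen of TLR9-MyD88 hits on CMV-driven BLA in CHO-K1 cells; higher means less blue over green ratio so more BLA blockade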
TLR9 CHO cytotox: CHO cell toxicity counter-screen for TLR9-MyD88 inhibitors; inhibition, % at 4.98 µM; TLR9-MyD88 CHO cells cytotoxicity, luminescence; shares compounds with TLR9-MyD88 block; hit rate 39% among 680; AID 588336; in the data active means inhibition above about 11%
NOD2-RIPK2 conf: NOD2-RIPK2 interaction inhibition confirmed. hit rate 70% among 1,200. CHO cells, NOD2-RIPK2 BLA complementation, CCF4 FRET. inhibition, % at 4.98 µM. shares compounds with NOD2-RIPK2 inh;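 active means mean inhibition across replicates above a set limit taken from the earlier primary screen, cut at about 21% in these data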
BLA counter-2: counter-screen for NOD2-RIPK2 interaction inhibitors: BLA reporter | inhibition, % at 4.98 µM | shares compounds with NOD2-RIPK2 inh | AID 624371 | hit rate 57% among 1,200 | CHO BLA reporter, CCF4 FRET ratio, counterscreen;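 active means mean inhibition above the low-control mean inhibition plus three low-control SD, cut at about 11% in these data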
A number is an active result; n = inactive; x = no result given.

SMILES	TLR4 MyD88 comp	NOD2-RIPK2 inh	NPR2 activator	Neddylation inh	TLR9-MyD88 block	GC-A act	NOD2-RIPK2 conf	BLA counter-2	others
COC(=O)C1=C(c2ccc(C(C)=O)cc2)C[C@@H]2CC[C@H]1N2C(=O)NCCOc1ccccc1Cl	x	n	n	n	n	n	x	x
CC1=CC2OC3CC4OC(=O)C=CC=CC(=O)OCCC(C)C(O)C(=O)OCC2(CC1)C4(C)C31CO1 (stereo not drawn)	x	23	n	n	n	n	n	n
CC=CC(C)=CC(C)C(=O)CC(O)CC1CC(=O)NC(=O)C1 (stereo not drawn)	x	n	n	n	n	n	x	x
CCOC(=O)[C@]12Cc3cc(OC)ccc3[C@H]1N(C)C(=O)c1cc(OC)ccc12	x	n	n	n	x	n	x	x
CC1(C)OC(c2ccccc2)=C/C(=C/C=C2C(=O)NC(=O)NC2=O)O1	n	32	n	n	34	n	57	56	TLR9-MyD88 cf=24;BLA counter-1=n;TLR9 CHO cytotox=n
O=C(NC1CCCCC1)N1Cc2cc(Br)ccc2-n2nncc2C1	x	x	n	x	x	n	x	x
CCC1CN2CCc3cc(OC)c(OC)cc3C2CC1CC1NCCc2c1[nH]c1ccc(O)cc21 (stereo not drawn)	x	29	n	n	n	n	27	n
CCOC(=O)[C@]12Cc3cc(Cl)ccc3[C@H]1N(C1CCCCC1)C(=O)c1cc(OC)ccc12	x	70	n	n	x	n	66	n
C=C1C(=O)O[C@@H]2C[C@@H](C)[C@@H]3C=CC(=O)[C@@]3(C)[C@@H](OC(=O)CC(=O)O[C@H]3[C@@H]4C(=C)C(=O)O[C@@H]4C[C@@H](C)[C@@H]4C=CC(=O)[C@]43C)[C@H]12	x	88	n	n	32	n	87	44	TLR9-MyD88 cf=43;BLA counter-1=n;TLR9 CHO cytotox=99
C=C1C(=O)O[C@@H]2C[C@@H](C)[C@@H]3C4OC4C(=O)[C@@]3(C)[C@@H](O)[C@H]12 (stereo partly drawn)	x	55	n	n	24	n	52	23	TLR9-MyD88 cf=26;BLA counter-1=n;TLR9 CHO cytotox=100
CN1CCCC(C(=O)c2ccc(Cl)cc2)C1 (stereo not drawn)	n	n	n	n	n	n	x	x
CCOC(=O)c1ccccc1N	x	n	n	n	n	n	x	x
CC1CCCC(NC(=O)CNC(=S)N2CC3CC(C2)c2cccc(=O)n2C3)C1C (stereo not drawn)	x	n	n	n	n	n	x	x
COc1ccc(-n2c(/C=C/c3ccc(O)c(O)c3)nc3ccccc3c2=O)cc1	x	n	n	n	24	n	x	x	TLR9-MyD88 cf=n;BLA counter-1=n;TLR9 CHO cytotox=n
CCOC(=O)[C@]12Cc3ccccc3[C@H]1N(C(C)C)C(=O)c1ccccc12	x	n	n	n	x	n	x	x
CC1CC(C)(O)CC(C(O)CC2CC(=O)NC(=O)C2)C1=O (stereo not drawn)	x	21	n	n	n	n	25	n
CCC1(c2ccc(N)cc2)CCC(=O)NC1=O (stereo not drawn)	x	n	n	n	n	n	x	x
CNc1cc(Cl)c2nonc2c1[N+](=O)[O-]	52	93	n	n	80	n	102	60	TLR4-MyD88 conf=55;BLA inh HeLa=44;TLR9-MyD88 cf=68;BLA counter-1=n;TLR9 CHO cytotox=100
CCOC(=O)[C@]12Cc3cc(N(C)C)ccc3[C@H]1N(Cc1ccccc1)C(=O)c1ccccc12	x	23	n	n	n	n	n	n
COc1ccc(-n2c(/C=C/c3cccc(F)c3)nc3ccccc3c2=O)c(OC)c1	x	n	n	n	n	n	x	x
CCOC(=O)[C@]12Cc3c(cc(OC)c(OC)c3OC)[C@H]1N(C1CCCCC1)C(=O)c1ccccc12	x	28	n	n	x	n	71	n
COc1ccc2c(c1OC)CN1CCc3cc4c(cc3[C@H]1C2)OCO4	x	n	x	n	n	x	x	x
O=c1c2ccccc2[se]n1-c1ccccc1	n	n	n	n	27	n	x	x	TLR9-MyD88 cf=n;BLA counter-1=n;TLR9 CHO cytotox=26
Cc1ccc(C2C(=O)NC(=O)NC2=O)cc1	x	n	n	n	n	n	x	x
CC1=CC2OC3CC4OC(=O)C=CC=CC(C(C)O)OCC(O)C5(C)OC5C(=O)OCC2(CC1O)C4(C)C31CO1 (stereo not drawn)	x	29	n	n	n	n	n	n
SMILES	TLR4 MyD88 comp	NOD2-RIPK2 inh	NPR2 activator	Neddylation inh	TLR9-MyD88 block	GC-A act	NOD2-RIPK2 conf	BLA counter-2	others
CCCCOC(=O)c1ccccc1C(=O)OCCCC	x	n	n	n	25	n	x	x	TLR9-MyD88 cf=n;BLA counter-1=n;TLR9 CHO cytotox=n
CC(NC(=O)OC1CC2CCC1(C)C2(C)C)P(=O)(Oc1ccccc1)Oc1ccccc1 (stereo not drawn)	x	x	n	x	x	n	x	x
O=C(/C=C/c1c[nH]c2ccccc12)c1c(O)n(CCc2ccccc2)c(=O)[nH]c1=O	x	n	n	n	x	n	x	x
CN(C)c1ccc(/C=C/[N+](=O)[O-])cc1	n	28	n	n	24	n	x	x	TLR9-MyD88 cf=n;BLA counter-1=n;TLR9 CHO cytotox=n
CCOC(=O)[C@]12Cc3cc(Cl)ccc3[C@H]1N(Cc1ccccc1)C(=O)c1ccccc12	x	n	n	n	n	n	x	x
C=C1C(=O)OC2CC(C)C3C=CC(=O)C3(C)C(O)C12 (stereo not drawn)	x	n	x	n	n	x	x	x
CN(C)Cc1c[nH]c2cc([N+](=O)[O-])ccc12	x	n	n	n	n	n	x	x
CCOC(=O)[C@]12Cc3ccc(C)cc3[C@H]1N(C1CCCCC1)C(=O)c1cc(OC)ccc12	x	58	n	n	x	n	63	n
CC1CCOC(=O)C=CC=CC(=O)OC2CC3OC4C5OC5(C)C(O)CC4(COC(=O)C1O)C2(C)C31CO1 (stereo not drawn)	x	28	n	n	n	n	21	n
COC(=O)C1=C(C(=O)OC)SC2(S1)C(C(=O)OC)=C(C(=O)OC)Sc1c2ssc1=O	x	75	65	n	n	43	76	n
CC(C)C(C(=O)NC(C)(C)C)N1C(=O)CN=C(c2ccccc2)c2ccccc21 (stereo not drawn)	x	x	n	x	x	n	x	x
